PubChem BioAssay AID1159580 (chemical genetic matrix, 2015)
Where “and” joins values, the source holds several entries; their conditions need not be identical. Equal values may be shown once. Out of some 5,500 compounds screened, about 2,000 (36%) were called active. Not shown: some 18% with an inconclusive outcome. No stated cut-off is given here; in the data, active means normalized growth mostly below about 0.91 (no sharp cut-off); inconclusive means no clear call, values can overlap the other calls; inactive means mostly above about 0.92. Some of the results follow.

Assay: chemical genetic growth profiling, strain panel (AID 1159580);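 further: tested at 20 µM; growth read once vehicle control cultures reached saturation at 30 °C; 1 = growth at the plate median or of vehicle wells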
Details: S. cerevisiae deletion strains, growth OD

Measured: normalized growth

C=C1C(=O)O[C@@H]2C3O[C@]3(C)CC/C=C(\C)CC[C@@H]12 (stereo partly specified)
0.446 (active) and 0.99 (inactive): locus YJL095W, strain BCK1, stronger effect = lower value
active: locus YAL013W, strain DEP1, stronger effect = lower value 0.878 | locus YCL029C, strain bik1, stronger effect = lower value 0.905 | locus YDL035C, strain GPR1, stronger effect = lower value 0.838 | locus YDL074C, strain BRE1, stronger effect = lower value 0.671 | locus YDL101C, strain DUN1, stronger effect = lower value 0.87 | locus YDL192W, strain arf1, stronger effect = lower value 0.729 | locus YDR101C, strain arx1, stronger effect = lower value 0.864 | locus YDR137W, strain rgp1, stronger effect = lower value 0.556 | locus YDR162C, strain NBP2, stronger effect = lower value 0.455 | locus YDR318W, strain mcm21, stronger effect = lower value 0.739 | locus YDR388W, stronger effect = lower value 0.901 | locus YDR392W, strain spt3, stronger effect = lower value 0.532 | locus YDR502C, strain sam2, stronger effect = lower value 0.818 | locus YEL061C, strain CIN8, stronger effect = lower value 0.86 | locus YER110C, stronger effect = lower value 0.879 | locus YER155C, strain BEM2, stronger effect = lower value 0.798 | locus YER167W, strain BCK2, stronger effect = lower value 0.694 | locus YGL086W, strain mad1, stronger effect = lower value 0.792 | locus YGL248W, strain PDE1, stronger effect = lower value 0.879 | locus YGR078C, strain PAC10, stronger effect = lower value 0.695 | locus YGR135W, strain pre9, stronger effect = lower value 0.749 | locus YGR229C, strain SMI1, stronger effect = lower value 0.396 | locus YHR079C, strain IRE1 (second series), stronger effect = lower value 0.861 | locus YHR129C, strain ARP1, stronger effect = lower value 0.801 | locus YIL066C, strain RNR3, stronger effect = lower value 0.7 | locus YIL073C, strain SPO22, stronger effect = lower value 0.588 | locus YIR030C, strain dcg1, stronger effect = lower value 0.912 | locus YJL168C, strain set2, stronger effect = lower value 0.914 | locus YJL187C, strain SWE1 (second series), stronger effect = lower value 0.866 | locus YJR043C, strain POL32, stronger effect = lower value 0.752
inactive: locus YAL021C, strain ccr4, stronger effect = lower value 0.967 | locus YAL026C, strain drs2, stronger effect = lower value 0.914 | locus YAL030W, strain snc1, stronger effect = lower value 0.983 | locus YBL061C, strain skt5, stronger effect = lower value 1.01 | locus YBR009C, strain hhf1, stronger effect = lower value 0.977 | locus YBR021W, strain FUR4, stronger effect = lower value 1.06 | locus YBR023C, strain chs3, stronger effect = lower value 0.964 | locus YBR171W, strain sec66, stronger effect = lower value 0.975 | locus YBR229C, strain ROT2, stronger effect = lower value 0.941 | locus YBR231C, strain swc5, stronger effect = lower value 1.01 | locus YBR279W, strain paf1, stronger effect = lower value 0.948 | locus YCL011C, strain gbp2, stronger effect = lower value 0.978 | locus YCL016C, strain dcc1, stronger effect = lower value 0.946 | locus YCL069W, strain vba3, stronger effect = lower value 1 | locus YCR088W, strain abp1, stronger effect = lower value 0.983 | locus YDL005C, strain med2, stronger effect = lower value 0.989 | locus YDL040C, strain nat1, stronger effect = lower value 0.993 | locus YDL134C, strain PPH21, stronger effect = lower value 0.903 | locus YDL185W, strain tfp1, stronger effect = lower value 0.913 | locus YDR001C, strain nth1, stronger effect = lower value 0.997 | locus YDR069C, strain doa4, stronger effect = lower value 0.981 | locus YDR150W, strain NUM1, stronger effect = lower value 0.917 | locus YDR159W, strain sac3, stronger effect = lower value 1.02 | locus YDR195W, strain ref2 1.06 | locus YDR297W, strain sur2, stronger effect = lower value 0.998 | locus YDR334W, strain swr1, stronger effect = lower value 0.987 | locus YDR335W, strain msn5, stronger effect = lower value 0.976 | locus YEL003W, strain gim4, stronger effect = lower value 0.973 | locus YEL037C, strain rad23, stronger effect = lower value 0.992 | locus YEL061C, strain CIN8 (second series), stronger effect = lower value 1 | locus YER015W, strain faa2, stronger effect = lower value 0.993 | locus YER016W, strain bim1, stronger effect = lower value 0.997 | locus YER111C, strain swi4, stronger effect = lower value 0.992 | locus YER155C, strain BEM2 (second series), stronger effect = lower value 0.888 | locus YFR010W, strain ubp6, stronger effect = lower value 0.992 | locus YGL078C, strain dbp3, stronger effect = lower value 0.937 | locus YGL167C, strain pmr1, stronger effect = lower value 0.97 | locus YGL173C, strain kem1, stronger effect = lower value 0.956 | locus YGL227W, strain vid30, stronger effect = lower value 0.999 | locus YGL240W, strain doc1, stronger effect = lower value 0.962 | locus YGL253W, strain hxk2, stronger effect = lower value 0.963 | locus YGR252W, strain gcn5, stronger effect = lower value 0.771 | locus YHR013C, strain ard1, stronger effect = lower value 0.894 | locus YHR027C, strain rpn1, stronger effect = lower value 0.991 | locus YHR079C, strain IRE1, stronger effect = lower value 0.966 | locus YHR094C, strain hxt1, stronger effect = lower value 0.934 | locus YHR142W, strain chs7, stronger effect = lower value 0.962 | locus YHR200W, strain rpn10, stronger effect = lower value 0.924 | locus YIL125W, strain kgd1, stronger effect = lower value 0.937 | locus YJL092W, strain hpr5, stronger effect = lower value 0.987 | locus YJL095W, strain BCK1 (second series), stronger effect = lower value 0.976 | locus YJL115W, strain asf1, stronger effect = lower value 0.991 | locus YJL129C, strain trk1, stronger effect = lower value 1 | locus YJL134W, strain LCB3, stronger effect = lower value 0.943 | locus YJL154C, strain vps35, stronger effect = lower value 0.998 | locus YJL164C, strain tpk1, stronger effect = lower value 0.95 | locus YJL166W, strain qcr8, stronger effect = lower value 0.961 | locus YJL187C, strain SWE1, stronger effect = lower value 0.963 | locus YJR066W, strain TOR1, stronger effect = lower value 0.937
0.722 (active) and 0.968 (inactive): locus YHR030C, strain SLT2, stronger effect = lower value
